Bioassay records (PubChem BioAssay)
mHTT-CaM PPI inh = inhibitors of human mutant huntingtin-calmodulin interaction; inhibition, % at 15 µM; AlphaScreen His-mHTT/GST-CaM binding, luminescence; hit rate 3.6% among 190,000; P42858;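 also: 0% = both proteins with DMSO and 100% = one protein alone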
Pf apPOL inh = Pf-apPOL DNA polymerase inhibition; Recombinant Pf-apPOL, molecular beacon fluorescence, 1.5 h; inhibition, % at 10 µM; hit rate 0.25% among 210,000; AID 1794808
* marks the source's active call; other numbers are inactive results; . = no result given. An excerpt weighted towards active compounds, which were near 3.5% of everything screened. Rule as the data show it: active = inhibition above about 50%; inactive = the rest.

SMILES	mHTT-CaM PPI inh	Pf apPOL inh
O=c1[nH]c(CN2CCOCC2)nc2ccccc12	.	-18.1
CC(C)CN1CCN(C(=O)c2cc3cn(C(C)C)cc3s2)CC1	15.1	-7.8
O=C1C2C(C(=O)N1Cc1ccccc1)C2(c1ccccc1)c1ccccc1 (centres undefined)	-2.1	-3.1
O=C1c2ccccc2C(=O)c2c1oc1c3c(ccc21)OCN(CCC1=CCCCC1)C3	79.0*	-0.9
O=C(CCSc1ccccc1)N1CC(c2nc(-c3cccc(Cl)c3)no2)C1	66.8*	-19.4
COc1cccc(N=Cc2cc([N+](=O)[O-])cc(OC)c2O)c1	76.0*	8.2
COc1cc(C(=O)Nc2c3c(nn2-c2ccc(C)cc2C)CSC3)cc(OC)c1OC	-2.0	-6.8
O=C(Cc1ccc(NC(=O)Nc2ccccc2Cl)cc1)NCc1cccs1	-9.9	2.9
O=[N+]([O-])c1ccccc1S(=O)(=O)Nc1ccc(Nc2ccccc2)cc1	90.4*	-5.8
Cc1cccc(C(=O)NC(Nc2cccc([N+](=O)[O-])c2)C(Cl)(Cl)Cl)c1 (centres undefined)	11.0	2.4
O=C(Nc1cccc(-c2nc3ccccc3[nH]2)c1)c1cc([N+](=O)[O-])ccc1Cl	34.0	1.2
CC(=O)C1=C(C)NC(SCC(=O)c2ccc([N+](=O)[O-])cc2)=C(C#N)C1c1ccco1 (centres undefined)	68.6*	37.7
O=C(CSc1nnnn1-c1ccccc1)Nc1ccc(S(=O)(=O)Nc2nccs2)cc1	13.3	-3.3
COc1ccc(S(=O)(=O)Nc2cccc(NS(=O)(=O)c3ccc(OC)cc3)c2)cc1	-0.5	2.0
CCOc1ccc(C2=C(CN3CCOCC3)C(c3ccccc3)c3ccccc3O2)cc1 (centres undefined)	15.0	-0.8
CCC(=O)NCCc1csc(C2CCN(C(=O)Nc3cc(F)ccc3F)CC2)n1	-5.7	-1.8
CCN1CCN(Cc2c(O)ccc3c2OC(=Cc2cc(Cl)cc4c2OCOC4)C3=O)CC1	54.9*	8.4
COc1ccc(N2C(=O)C(O)=CC2(OC)c2ccccc2)cc1 (centres undefined)	67.0*	24.1
O=C(NC12CC3CC(CC(C3)C1)C2)c1cc2ccccc2o1	-2.4	-5.0
Oc1ccc(Br)cc1C=Nc1c(-c2ccco2)nc2ccccn12	62.0*	-5.1
COc1ccc(C2=N/C(=C/c3ccc(Cl)c(Cl)c3)C(=O)O2)cc1	5.0	-2.0
C[C@H]1[C@@H]2C[C@H]([C@H]3CCCCN31)[C@H](OC(=O)NCc1ccc(Cl)cc1)C2	53.0*	-7.5
O=C(NC(/C=C/c1ccccc1)c1cc([N+](=O)[O-])c2cccnc2c1O)C1CCCCC1 (centres undefined)	30.0	10.4
CC(C)CCNC(=O)c1cccc(-c2nc(-c3ccccc3)no2)c1	-8.9	1.0
O=[N+]([O-])c1ccc(S(=O)(=O)N2CC3C4C=CC(C4)C3C2)cc1 (centres undefined)	4.0	8.0
SMILES	mHTT-CaM PPI inh	Pf apPOL inh
OC[C@@H]1[C@@H](c2ccc(F)cc2)C(c2cccc(Cl)c2)=NN1c1ccccc1	71.7*	-0.1
NN=c1nc2sccn2c2ncccc12	.	22.8
CC(C)CNC(=O)C1CC(=O)N(Cc2ccccc2)C1 (centres undefined)	-6.9	-4.0
CCCc1cc2c(=O)c(-c3ccc4c(c3)OCCCO4)c(C)oc2cc1OC	0.1	-2.8
COc1ccccc1/C=C/C=C1/N=C(c2ccccc2)OC1=O	24.0	1.6
Cc1ccc(C(=O)N2CCN(c3nc(CN4CCCC4)cs3)CC2)cc1C	68.9*	14.4
CCOC(=O)c1ccc(Oc2coc3c(CN4CCCCC4)c(O)ccc3c2=O)cc1	-0.6	-4.5
CC(C)C1SCC(C(=O)O)N1C(=O)c1cccc(F)c1 (centres undefined)	-12.3	5.7
CCCN1C(=O)Cc2ccccc2C1C(=O)NCc1cccc(OC)c1 (centres undefined)	-6.5	-3.4
CC(NC(=O)Nc1cccc(Cl)c1)c1ccccc1 (centres undefined)	-3.3	-4.7
CC(C)C[C@@H](CO)N1CCN(CCc2ccccc2)CCC1=O	8.5	-0.9
Cc1cc(C2CCCN2C(=O)c2cc(-c3ccc(F)cc3)no2)no1 (centres undefined)	-4.0	3.5
COc1ccccc1C=C1Oc2cc(OC(=O)c3cc(OC)c(OC)c(OC)c3)ccc2C1=O	-1.5	-6.3
Cn1c(SCC(=O)c2ccc(O)cc2)nnc1-c1ccco1	-0.8	-2.9
CCCCC(=O)NC(c1ccc(N(C)C)cc1)c1ccc2cccnc2c1O (centres undefined)	100.0*	0.8
O=C(Nc1cccnc1)C(=O)Nc1cccnc1	81.7*	-5.4
CC(CNC(=O)C1CC1c1ccccc1)NC(=O)C1CC1c1ccccc1 (centres undefined)	-3.5	-7.1
CCOc1cccc2nnc(NC(=O)c3ccc(C(F)(F)F)cc3)n12	8.9	2.2
O=C1c2ccccc2C(=O)c2c1oc1c3c(ccc21)OCN(Cc1ccccn1)C3	100.0*	-6.5
COCCC(=O)N1CCCCC1c1nncn1CC1CC1 (centres undefined)	-1.5	-4.5
CC(=O)Nc1c2c(nn1-c1cccc(Cl)c1)CSC2	35.0	-6.9
CCCNc1cc(N2CCC(CCC(=O)Nc3ccc4c(c3)OCCO4)CC2)ncn1	9.4	-4.3
COc1ccc(Cl)cc1C(=O)Nc1ccc(F)cc1	-8.1	1.4
COc1ccc(CN2CCN(S(=O)(=O)c3ccc(F)c(F)c3)CC2)c(OC)c1OC	-1.0	-2.0
Cc1cc(-c2ccccc2)nc2cc(C(=O)N3CCOCC3)nn12	5.0	-1.9
SMILES	mHTT-CaM PPI inh	Pf apPOL inh
CCCn1cc2c3c(cccc31)CN(C(=O)c1ccccc1OC)CC2	58.2*	-5.2
CN(C)C(=O)c1cccc2c1NC(c1ccc(Br)cc1)C1CC=CC21 (centres undefined)	64.2*	-37.9
CC(=O)Nc1nnc(SCc2cc(=O)c(OC(=O)c3ccco3)co2)s1	0.4	20.1
N#CC(=Cc1ccccc1N1CCOCC1)S(=O)(=O)c1ccccc1	.	-5.1
COc1cc(CNCc2cccc(Br)c2)cc(OC)c1	-9.5	-1.2
COCCN=C1Nc2ccccc2NC12CCCN(C(=O)Nc1ccc(C)cc1C)C2 (centres undefined)	99.8*	-9.1
O=C(Nc1cccnc1)C1CCCN(c2nnc3ccc(Cl)cn23)C1 (centres undefined)	13.7	-1.5
